Pf growth 48h: Primary qHTS for delayed death inhibitors of the malarial parasite plastid, 48 hour incubation. 310,000 tested, 5.9% active. Potency, µM (doses to about 28.7 µM), inactives show at the top dose activity change, negative = inhibition, most hits filed as inhibitors. P. falciparum luciferase growth in erythrocytes, 48 h. AID 504832, 2011; note: potency is the fitted concentration of half-maximal effect; % is set by controls: 0 for no effect and ±100 for the full control effect
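Growth was read as firefly luciferase luminescence after a 48 h, 37 C, 5% CO2 exposure of compounds to reporter-bearing P. falciparum cultures (0.1% parasitemia, 2% hematocrit final) in Albumax-supplemented RPMI 1640.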
Shiga inhibitor: A qHTS for Small Molecule Inhibitors of Shiga Toxin; Vero cells, Shiga toxin protein synthesis inhibition reporter; inhibition, % at 38.7 µM; 290,000 tested, 9.2% active; AID 2315, 2010; in the data active = inhibition mostly above about 28%, no sharp cut-off; inactive = mostly below about 43%; note: 0% is about no effect
Sm TGR block: qHTS Assay for the Inhibitors of Schistosoma Mansoni Peroxiredoxins | Schistosoma mansoni thioredoxin glutathione reductase (TGR), Q962Y6 | purified TGR, DTNB reduction, TNB absorbance 405 nm | Potency, µM (top dose mostly 114 µM), without a hit: top-dose activity change, negative = inhibition, actives largely listed as inhibitors | 360,000 tested, 3% active | AID 485364, 2010; note: potency is the fitted concentration of half-maximal effect; % is set by controls: 0 for no effect and ±100 for the full control effect; nearly all actives have a fitted effect of over 60% in size
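Kinetic colorimetric format: TGR-catalysed, NADPH-driven DTNB reduction monitored via TNB absorbance. Enzyme dispensed at 20 nM; compound exposure 15 min at room temperature before reaction start.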
NS1 inh: qHTS Assay for Inhibitors of Influenza NS1 Protein Function. Potency, µM (doses to about 46.1 µM), for the others: top-dose activity, positive = more growth. AID 2326, 2010. 270,000 tested, 0.4% active; calls by dose curve; note: potency is the fitted concentration of half-maximal effect; actives are rising curves; nearly all actives have a fitted effect of over 50% in size
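Growth recovery, yeast-based: influenza A NS1 expressed in S. cerevisiae causes slow growth, and suppressors are detected by OD600. The parent strain without NS1 is used as positive control.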
Cycloheximide cs: Cycloheximide Counterscreen for Small Molecule Inhibitors of Shiga Toxin | cell reporter, cycloheximide protein synthesis inhibition counterscreen | AID 2314, 2010 | 300,000 tested, 12% active | max response, %; in the data active = max response mostly above about 13%, no sharp cut-off; inactive = mostly below about 14%; note: read at 38.3 µM for the half of the compounds with a filed dose; 0% is about no effect
Pf growth 96h: Primary qHTS for delayed death inhibitors of the malarial parasite plastid, 96 hour incubation; Potency, µM (highest dose often 28.7 µM), without a hit: top-dose activity change, negative = inhibition, usual class: inhibitors; AID 504834, 2011; 320,000 tested, 6.9% active; P. falciparum luciferase reporter growth, 96 h; note: potency is the fitted concentration of half-maximal effect; % is set by controls: 0 for no effect and ±100 for the full control effect
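P. falciparum expressing integrated firefly luciferase, in erythrocytes at 2% hematocrit, 0.05% parasitemia, incubated with compounds 96 h at 37 C, 5% CO2. Growth inhibition read as loss of luminescence; two-generation exposure targets delayed-death apicoplast inhibitors.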
* = called active by the depositor; ? = inconclusive; nt = no result given; [ ] = dose if it differs, or a comment. Compounds with a hit are over-represented: about 21% of the library has one in this group of screens. Unless noted, calls come from the whole dose curve; as a rule, active = well fitted curve in the direction sought with a large enough effect; inconclusive = small, poorly fitted or top-dose-only effect, or another doubt; inactive = no such curve, though single readings can be large; an effect the other way counts as inactive or inconclusive.

SMILES	Pf growth 48h	Shiga inhibitor	Sm TGR block	NS1 inh	Cycloheximide cs	Pf growth 96h
CCOc1cc(/C=N/OC(C)=O)ccc1OCc1ccccc1	27%	18	-4%	-5%	12*	10µM*
CCOc1ccc(NC(=O)c2cc3cc4cc(OC)ccc4nc3s2)cc1	nt	nt	3%	nt	nt	nt
Cc1ccc(-c2nnc(SCC(=O)Nc3ccccc3F)o2)cc1	nt	-3	-24%	-11%	16*	?
COC(=O)c1cccc(Nc2c(-c3cc(Br)ccc3O)nc3nc[nH]n23)c1	nt	nt	-28%	nt	nt	nt
CCOc1ccc(N2CC(C(=O)Nc3c(C)n(C)n(-c4ccccc4)c3=O)CC2=O)cc1 (stereo unspecified)	1%	-11	6%	nt	6	-4%
COCCN(CC(=O)Nc1cccc(C)c1C)C(=O)c1ccc(S(=O)(=O)N2CCOCC2)cc1	?	nt	3%	nt	nt	-5%
Cc1ccc(CNC(=O)C2CCC(=O)N(CC3CCCCC3)C2)o1 (stereo unspecified)	10%	19	28µM*	20%	4	?
CN1CCN(C(=O)/C=C/c2ccc(Cl)c(Cl)c2)CC1	42%	30	0%	6%	37*	0%
CN1CCN(S(=O)(=O)c2ccc(Sc3nnc(-c4cccs4)n3-c3ccccc3)nc2)CC1	7.4µM*	20	-3%	-10%	-4	?
CCCn1nc(C(=O)N2CCN(S(=O)(=O)c3ccc(C)c(C)c3)CC2)c2ccccc2c1=O	12µM*	nt	-7%	nt	nt	?
CCCn1c(SCC(=O)N2CCc3ccccc32)nnc1-c1ccco1	?	-12	-3%	-10%	1	?
COc1ccc(C(=O)Nc2cc3c(cc2Cl)OCCCO3)cc1	nt	94*	-5%	-17%	45*	199%
CC(OC(=O)CCOc1ccccc1)C(=O)Nc1ccc(Cl)cn1 (stereo unspecified)	7%	-7	?	-24%	9	-4%
CCOc1ccc(NC(=O)CN2CCc3ccccc3C2)cc1	36%	-9	0%	-22%	-3	32%
Cc1cc(=O)[nH]c(N/N=C/c2ccc(Br)s2)n1	9%	29	0%	-6%	27*	?
CC(=O)c1c(C)[nH]c(C(=O)NCc2ccccc2)c1C	45%	-15	6%	-3%	-2	?
COCCN1Cc2cccc(C(=O)Nc3cccc(-c4nc5ccccc5[nH]4)c3)c2C1=O	1.9µM*	105	9%	5%	48*	?
C=CCc1c(C)nc(-c2ccccc2)nc1Nc1ccc(O)cc1	12%	-14	-19%	-8%	0	?
C#CCOCCOCCOCCNc1nc(N2CCN(C(=O)[C@H](CCCCN)n3cc(C(N)CC(C)C)nn3)CC2)nc(N2CCN(C(=O)[C@H](CCC(=O)O)n3cc(C(N)[C@H](C)CC)nn3)CC2)n1 (stereo partly specified)	5%	-3	?	3%	-1	1%
Cn1c(N2CCOCC2)c(/C=N/O)c2ccccc21	6%	-5	nt	-1%	10	0%
Cc1noc(C)c1CSCC(=O)Nc1ccc(S(=O)(=O)C(F)F)cc1	-18%	nt	-9%	nt	nt	4.7µM*
CC(=O)C1C(c2ccc(O)cc2)NC(=O)NC1(O)C(F)(F)F (stereo unspecified)	-14%	-9	-8%	3%	-4	?
O=C(CCN1N=C(c2ccccc2)CCC1=O)NCCCN1CCOCC1	29%	5	-1%	11%	-1	-3%
CCc1ccc(-n2nc(C)c3c(C(=O)Nc4cccc(C(F)(F)F)c4)cc(C)nc32)cc1	nt	nt	1%	nt	nt	nt
COc1ccccc1NS(=O)(=O)c1cc(NC(=O)c2ccccc2F)ccc1N1CCOCC1	0%	-13	-1%	nt	2	9.3µM*
SMILES	Pf growth 48h	Shiga inhibitor	Sm TGR block	NS1 inh	Cycloheximide cs	Pf growth 96h
O=C(CSc1ncn(-c2ccccc2)n1)NCc1ccccc1	-13%	-3	-3%	-13%	-2	nt
CNC(=O)c1ccc2nc(CCc3ccccc3)oc2c1	nt	nt	6%	nt	nt	nt
COc1ccc(-n2cc(-c3ccccc3)c3c(N4CCCC(C)C4)ncnc32)cc1 (stereo unspecified)	nt	nt	0%	nt	nt	nt
CC(NC(=O)c1cccc(Cn2cc([N+](=O)[O-])cn2)c1)c1ccc(C(C)(C)C)cc1 (stereo unspecified)	nt	14	4%	6%	11	?
COC(=O)[C@]1(CC(C)C)N[C@H](c2ccc(-c3ccc(F)cc3)cc2)[C@@H]2C(=O)N(C)C(=O)[C@@H]21	3.3µM*	nt	?	nt	nt	6.6µM*
Cc1ccc(C(=O)NNC(=O)C2CCN(C(=O)OC(C)(C)C)CC2)cc1	54%	3	2%	-8%	-3	-4%
O=C(NCc1ccc(F)cc1)c1cc2ccccn2n1	20%	-40	4%	-38%	24*	3.7µM*
O=C(Nc1ccc(S(=O)(=O)NCc2ccccc2)cc1)Nc1ccc2c(c1)OCO2	54%	81*	-5%	9%	28*	-20%
CN(CC(=O)Nc1c(Cl)cccc1Cl)C(=O)Cn1[nH]c(=O)c2ccccc2c1=O	?	nt	-20%	nt	nt	?
C/C(=N/OCC(=O)Nc1ccccc1)c1cccs1	87%	60*	11%	-51%	27*	50%
CC(C(=O)Nc1ccc(OCc2ccccc2)cc1)N1CCCC1 (stereo unspecified)	76%	33*	-2%	nt	28*	0%
CCOC(=O)C1CCCN(C(=O)Cc2ccc(C)cc2)C1 (stereo unspecified)	nt	-14	2%	-4%	-6	1%
CCCC(O)(CCN1CCOCC1)c1ccc(Cl)cc1 (stereo unspecified)	-12%	-8	20µM*	6%	1	-14%
NNC(=O)C(=O)Nc1ccc(O)cc1	0%	71	-5%	2%	23*	37%
Fc1ccc(NC(=S)N2CCc3ccccc3C2)c(F)c1	34%	67*	4%	-7%	32*	?
Cc1ccc(C(=O)C(NC(=O)c2ccco2)N2CCOCC2)cc1 (stereo unspecified)	77%	53*	-33%	7%	39*	20%
Clc1ccc(/C=C/c2nc(Cl)c(-c3ccc(Cl)cc3)c(Cl)n2)cc1	?	24	7%	5%	2	?
COc1ccc(OC)c2sc(N3CCN(C(=O)c4ccco4)CC3)nc12	nt	nt	0%	nt	nt	nt
COc1ccc(CCn2c(C3CCCCC3)nc3c(c(=O)c4ccccc4n3C)c2=O)cc1	?	-2	13%	0%	-3	?
S=C(Nc1ccc(Cl)c(Cl)c1)N1CCOCC1	18%	5	7%	-10%	5	13%
C/C(CCc1ccco1)=N/NC(=O)CCC(=O)Nc1ccc(Br)cc1	4%	-7	-1%	9%	-1	10µM*
O=[N+]([O-])c1cc(-c2nc(-c3ccncc3)no2)cc([N+](=O)[O-])c1	?	2	-3%	-20%	-3	1.9µM*

Assay outcomes deposited in PubChem by National Center for Advancing Translational Sciences (NCATS).
